Among all 58,000 […] or so, about 3,400 (5.9%) were called active. Cut-off read from the data, not from the text of the source: active = GI50 up to about 1.1 µM and inactive = higher. A selection follows. Entries with a potency or affinity are not part of this list.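 Interpolation was linear, between the two tested concentrations surrounding the appropriate level; five concentrations were tested over 48 hours in 96-well plates. Here, GI50 denotes the concentration required for 50% inhibition of growth.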

In this experiment the test system is A549. As to the kind of experiment: NCI tumour cell line growth inhibition, 48 h.
Regarding “[Bis(aminomethyl)ethylmethylsilane]tetrachloroplatinum(IV), CHEMBL2146192”, the GI50 is 2.57 µM.
The same measure for “[Bis(aminomethyl)tetramethylenesilane]dichloropaltinum(II), CHEMBL2146205”: 27 µM.
The same measure for “mu-(1,7-nanodiamine-N,N')bis-(cis-aminedichloroplatimum (II)), CHEMBL2146215”: 38.7 µM.
Then “[Bis(aminomethyl)dimethylsilane]tetrachloroplatinum(IV), CHEMBL2146190”, with 4.91 µM.
Consider “[Bis(aminomethyl)diethylsilane]tetrachloroplatinum(IV), CHEMBL2146203”, for which the GI50 came out at 6.84 µM.
Substance CISPLATIN, CHEMBL11359 returned a GI50 of 3.08 µM.
Then “[Bis(aminomethyl)dimethylsilane]dichloroplatinum (II), CHEMBL2146201”, with 17.4 µM.
Then “cis-Bis[[(trimethylsilyl)methyl]amino]tetrachloroplatinum(IV), CHEMBL2146191”, with 15.6 µM.
The same measure for “[Bis(aminomethyl)tetramethylenesilane]tetrachloropaltinum(IV), CHEMBL2146189”: 8.34 µM.
For “[Bis(aminomethyl)pentamethylenesilane]dichloropaltinum(II), CHEMBL2146202”, the GI50 is 2.08 µM.
The same measure for “[Bis(aminomethyl)pentamethylenesilane]tetrachloropaltinum(IV), CHEMBL2146204”: 2.02 µM.

The record behind these values is ChEMBL document CHEMBL1201862, “PubChem BioAssay data set” (2004).
